The sample as a whole holds a higher share of hits than the screen did.
HT1080 IDH1KD tx: HT-1080 IDH1 knockdown cell toxicity (counter line). Potency, µM (top dose mostly 46.1 µM), without a hit: at the top dose activity, negative = toxicity, actives largely listed as cytotoxic. hit rate 2% among 360,000. HT-1080 IDH1 knockdown viability, ATP luminescence, 48 h. AID 686971;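 note: potency is the fitted concentration of half-maximal effect; 0% = DMSO wells and -100% = cell-free medium wells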
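Using the IDH1-knockdown HT-1080 line run in the same batch and compound series as the NT line, viability after 48 h at 37 °C was determined by CellTiter-Glo luminescence and expressed as % activity.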
HT1080NT lethal: kills 2HG-producing HT-1080-NT fibrosarcoma cells; HT-1080-NT fibrosarcoma viability, CellTiter-Glo ATP luminescence, 48 h; hit rate 1.6% among 360,000; AID 686970; Potency, µM (series often up to 46.1 µM), for inactives: top-dose activity, negative = less viability, hits mostly cytotoxic;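 note: NT is the 2HG producing partner of a matched IDH1 knockdown line; potency is the fitted concentration of half-maximal effect; 0% = DMSO-treated cells and -100% = media-only wells without cells; nearly all actives have a fitted effect of over 55% in size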
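Read-out is CellTiter-Glo luminescence after 10 minutes at room temperature, following 48 hours' compound treatment of HT-1080-NT cells (750 cells/well, RPMI, 5% FBS, 37 degrees C).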
IL1B secr inh: blocks inflammasome-driven IL-1 beta release | THP-1 LPS/ATP IL-1B secretion, AlphaLISA, 16 h; hits give low values | activity change, % at 57.5 µM | hit rate 4.7% among 360,000 | AID 743279; in the data active = activity change below about -50%; inconclusive = mostly about -30% to -49%
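Secreted IL-1B measured by AlphaLISA bead assay after 16 h compound exposure of THP-1 cells; compounds (final up to 57.5 uM) added 1 h before LPS (250 ng/mL) and ATP (1.25 mM) stimulation; lower signal means less secretion.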
DT40 TDP1 CPT: DT40-hTDP1 cell growth loss with CPT; AID 686979; Potency, µM (highest dose often 46.2 µM), for the others: at the highest dose activity change, negative = growth inhibition, actives largely listed as inhibitors; hit rate 12% among 420,000; chicken DT40 Tdp1-/-;hTDP1 cells + 20 nM CPT, ATP luminescence, 48 h; note: potency is the fitted concentration of half-maximal effect; nearly all actives have a fitted effect of over 55% in size
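Chicken DT40 Tdp1-/- cells stably complemented with human TDP1 were seeded at 400 cells/well in medium containing 20 nM camptothecin, exposed to pin-transferred compounds, and grown at 37 °C for at least 48 hr. Viability was read as ATP luminescence.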
12-LOX inh: ALOX12 (human) lipoxygenase inhibition; purified 12hLO, xylenol orange hydroperoxide absorbance; P18054; AID 1671190; Potency, µM (series often up to 108 µM), without a hit: top-dose activity change, negative = inhibition, actives largely listed as inhibitors; hit rate 1.1% among 580,000; note: potency is the fitted concentration of half-maximal effect
Target sequence (P18054 whole entry, looked up): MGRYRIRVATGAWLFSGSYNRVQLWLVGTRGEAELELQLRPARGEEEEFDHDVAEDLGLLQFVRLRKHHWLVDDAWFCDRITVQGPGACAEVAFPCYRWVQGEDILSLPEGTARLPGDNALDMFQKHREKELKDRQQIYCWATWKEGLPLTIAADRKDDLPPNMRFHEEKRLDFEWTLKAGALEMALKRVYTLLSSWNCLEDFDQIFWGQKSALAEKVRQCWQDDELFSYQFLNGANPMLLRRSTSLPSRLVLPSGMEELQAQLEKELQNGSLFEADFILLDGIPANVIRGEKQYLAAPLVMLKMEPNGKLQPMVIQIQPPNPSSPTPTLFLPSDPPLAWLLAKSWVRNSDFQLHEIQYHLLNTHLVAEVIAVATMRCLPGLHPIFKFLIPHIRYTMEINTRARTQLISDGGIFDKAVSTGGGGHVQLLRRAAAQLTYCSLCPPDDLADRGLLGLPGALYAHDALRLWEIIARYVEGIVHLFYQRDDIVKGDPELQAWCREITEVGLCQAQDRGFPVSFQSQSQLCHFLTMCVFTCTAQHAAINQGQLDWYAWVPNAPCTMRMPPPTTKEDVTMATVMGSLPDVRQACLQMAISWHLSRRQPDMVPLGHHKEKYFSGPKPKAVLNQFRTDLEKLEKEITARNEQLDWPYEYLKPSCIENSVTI
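Purified human 12hLO (150 nM final) in 25 mM Hepes, 0.01% Triton X-100, pH 7.0 was preincubated 15 min at room temperature with compound. Then 40 uM arachidonic acid was added, 30 min. Hydroperoxide was read by Fe-XO absorbance ratio 573/405 nm.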
DT40 TDP1 no CPT: qHTS for Inhibitors of human tyrosyl-DNA phosphodiesterase 1 (TDP1): qHTS in cells in absence of CPT; DT40 Tdp1-/- hTDP1 cells, no CPT, ATP luminescence, 48 h; Potency, µM (titrated, usually from 46.2 µM), for the others: at the highest dose activity change, negative = growth inhibition, hits mostly inhibitors; hit rate 15% among 420,000; AID 686978, 2013; note: potency is the fitted concentration of half-maximal effect; nearly all actives have a fitted effect of over 55% in size
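Stably hTDP1-transfected Tdp1-null chicken DT40 cells were treated with library compounds minus camptothecin and grown for at least 48 hr at 37 °C, after which cellular ATP was quantified by luminescence.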
Numbers without * were called inactive; ? = inconclusive; / = not tested or not shown; [ ] = dose if it differs, or a comment. Unless noted, calls come from the whole dose curve; as a rule, active = well fitted curve in the direction sought with a large enough effect; inconclusive = small, poorly fitted or top-dose-only effect, or another doubt; inactive = no such curve, though single readings can be large; an effect the other way counts as inactive or inconclusive. Unless noted, % is set by controls: 0 for no effect and ±100 for the full control effect.

SMILES	HT1080 IDH1KD tx	HT1080NT lethal	IL1B secr inh	DT40 TDP1 CPT	12-LOX inh	DT40 TDP1 no CPT
Cc1cccc(NC(=O)CSc2nc3ccccc3nc2N2CCC(C)CC2)c1	/	/	/	21µM*	58%	21µM*
COC(=O)c1c(-c2cccs2)csc1NC(=O)c1ccc(C(C)(C)C)cc1	/	/	/	16µM*	?	15µM*
Cc1ccc(C)n1-c1nnc(N2CCCC(C(=O)NCc3cccc(F)c3)C2)s1 (stereo not given)	/	/	/	?	-12%	-17%
O=C(NC1CCN(Cc2ccccc2)CC1)c1cccc(S(=O)(=O)Nc2ccc(Br)cc2)c1	-19%	-19%	?	21µM*	?	?
CC(=O)c1cccc(NC(=O)C(C)Sc2ccccc2Cl)c1 (stereo not given)	/	/	/	/	-25%	/
O=C(c1csc2ccccc12)N1CCCCCC1	-14%	2%[9.24 µM]	3	21µM*	3%	18µM*
Cn1cc(CC(=O)N2CCCc3ncc(C(=O)NCCN4CCCC4)cc32)c2ccccc21	/	/	/	/	47%	/
COc1ccc(CNC(=O)C2CCN(c3nnc(-n4c(C)ccc4C)s3)CC2)c(OC)c1	/	/	/	?	-7%	16µM*
COc1cc(/C=C2\SC(=S)N(C(C(=O)O)c3ccccc3)C2=O)cc(OC)c1OC (stereo not given)	-21%	-27%	-5	17%	?	1%
Cc1cccc(OCC(=O)Nc2ccc(S(=O)(=O)N(Cc3ccccc3)c3ccccc3)cc2)c1	/	/	/	10µM*	-23%	3.3µM*
COCCNC(=O)[C@@H]1CCC[C@@H](NCc2cccc3c2OCO3)CN(C)C(=O)C1	/	/	/	/	-4%[176 µM]	/
S=C1NC[C@H](Cc2ccccc2)N1CC1CCN(CCCC2CCCC2)CC1	0%	-11%	-67*	?	-18%	?
CCn1nnnc1SCC(=O)Nc1cc(OC)cc(OC)c1	-4%	-8%	10	16µM*	-1%	?
Cc1nc(NCC2CCCO2)c(C#N)c2c1CCCC2 (stereo not given)	/	/	/	/	39%	/
Cc1ccc(CNS(=O)(=O)c2ccc3c(c2)C(C)(C)C(=O)N3C)cc1	-2%	17%	14	8%	251%	-27%
Cc1ccc(CN(CCN(C)C)C(=O)c2ccc(C#N)cc2)o1	/	/	/	/	-28%	/
Cc1sc2cc(C(=O)NC3CC3)[nH]c2c1CN1CCCCC1	/	/	/	/	35%	/
CCc1nc2ccc(C(=O)Nc3ccc(OC)c(OC)c3)cn2c1N(C)Cc1ccc(N(C)C)cc1	5%	5%	8	?	6%	?
CC(C)(CNC(=O)c1cc(-c2ccc(Cl)cc2)on1)N1CCOCC1	/	/	/	/	8%	/
Cn1cnnc1C1CCCN(S(=O)(=O)N2CCCCCC2)C1 (stereo not given)	/	/	/	/	20%	/
CC(Oc1ccc(C#N)cc1)C(=O)N1CC=C(c2ccccc2)CC1 (stereo not given)	?	?	-61*	?	-3%	?
COc1ccc2cnn(CC(=O)Nc3ccc(F)cc3)c(=O)c2c1OC	/	/	/	/	-15%	/
CCCc1c(C(=O)OCC)nnc2c(-c3ccc(Br)cc3)c(C)nn12	/	/	/	/	-6%	/
Cc1ccc(C(=O)N/C(=C\c2ccc(-c3ccccc3[N+](=O)[O-])o2)C(=O)NCCCN(C)C)cc1	-20%	-5%	5	5.2µM*	1%	5.8µM*
Nc1nc(SCc2ccccc2)c2ncn(C3CCCCC3)c2n1	-12%	?	-78*	?	-19%	29µM*
SMILES	HT1080 IDH1KD tx	HT1080NT lethal	IL1B secr inh	DT40 TDP1 CPT	12-LOX inh	DT40 TDP1 no CPT
CC(C)(C)OC(=O)[C@H](Cc1ccccc1)NC(=O)c1[nH]cnc1C(=O)Nc1ccccc1F	?	-22%	?	18µM*	-1%	15µM*
NC(=O)CSc1nc2ccccc2n1Cc1ccccc1F	-15%	-7%	-5	-25%	0%	?
CC(=O)c1c(N2CCOCC2)nc(=S)n(-c2ccccc2)c1C	?	-3%	24	-6%	-2%	-5%
Cn1cc(C(=O)N2CCC3(CCN(C4CCOCC4)CC3)C(CO)C2)cn1 (stereo not given)	/	/	/	/	0%	/
O=C1OC(/C(=C\Nc2cc(Cl)ccc2O)[N+](=O)[O-])c2ccccc21 (stereo not given)	?	?	-170*	9%	?	?
CCCNc1nc2ccccc2nc1C(=O)Nc1ccccc1C	/	/	/	/	-2%	/
Cc1noc(C)c1S(=O)(=O)N1CCCC(Cc2nncn2C)C1 (stereo not given)	/	/	/	/	18%	/
CCn1nc(-c2ccccc2)c(-c2ccccc2)c(C(=O)Nc2nc(C)c(C(C)=O)s2)c1=O	/	/	/	1.6µM*	-8%	1.6µM*
CCC(C)Cn1cnc2c(SCc3ccccn3)nc(N)nc21 (stereo not given)	-11%	-14%	-9	-14%	?	?
COc1ccc(CNC(=O)C2CCN(c3nc4ccccc4o3)CC2)cc1	/	/	/	/	-11%	/
CCOC(=O)[C@]12CCC=C1N(Cc1ccc(Cl)cc1Cl)C(=O)[C@H](CC(=O)NCc1cccs1)C2	?	?	-61*	?	-18%	21µM*
COc1cccc(/C=N/n2c(C3CCCCC3)n[nH]c2=S)c1O	7%	-9%	20	1%	20µM*	14%
CN(C)/C=N/NC(=O)c1ccccc1	?	2%	12	-4%	8%	19%
CCC(CO)Oc1cc(NCc2ccccc2C(F)(F)F)c2ncn(C(C)C)c2c1 (stereo not given)	-4%	-18%	82	23µM*	?	16µM*
CCOC(=O)c1cnc(-n2nc(C)cc2C)nc1NNc1nc(-c2ccccc2)cc(-c2ccccc2)n1	?	?	23	3.7µM*	/	3.3µM*
C/C(=N/O)c1ccc2c(c1)NC(=O)CO2	/	/	/	/	5%	/
Cc1csc(N(C(=O)c2ccc(S(=O)(=O)N(C)C)cc2)c2ccccc2)n1	1%	2%	2	-22%	0%	-26%
COc1ccc2c(CN3CCN(c4ccccc4F)CC3)cc(=O)oc2c1	11%	29%	9	?	?	?
CC(C)C[C@H]1CN([C@@H](CC(C)C)CN2CCC[C@@H]2CN2C(=S)NC[C@@H]2Cc2ccc(O)cc2)C(=S)N1CCc1ccccc1	?	?	?	13µM*	?	9.2µM*
CCc1ccc2c(c1)c1nnc(NN)nc1n2CC	-10%	-15%	-2	?	153%	18µM*
Cc1c(C(=O)N(C)C2CCCCC2)sc2ncnc(N3CCN(c4ccccc4)CC3)c12	?	?	-16	13µM*	-7%	15µM*
COc1cccc(N2CC(C(=O)N3CCC(C(=O)NCc4cccc(F)c4)C3)NC2=O)c1 (stereo not given)	/	/	/	/	9%	/
COCCNC(=O)[C@@H]1C[C@H](Oc2ccccc2)CN1C(=O)CCc1ccccc1	/	/	/	/	39%	/

Compound activity: PubChem BioAssay, National Center for Advancing Translational Sciences (NCATS)
